# The source made the active and inactive calls. Unless noted, how the calls were made is not given here.
# Tests used:
# [1] = compounds binding Alexa647 anti-His antibody – biochemical, small-molecule microarray, 635 nm fluorescence, artefact control for SMM control protein annotation, primary screen (AID 1128); details: higher = more signal;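 further: score merges feature fluorescence with signal-to-noise for each printed compound spot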
# [2] = system: Human papillomavirus type 1a E7 protein (residues 1-88); assay: HPV1a E7 small-molecule binders, primary screen, biochemical, small-molecule microarray, residues 1-88, 635 nm (AID 1129); details: small-molecule microarray binding, fluorescence 635 nm; higher = more signal
# [3] = biological target: Focal adhesion kinase 1 (Homo sapiens) (UniProt Q05397); assay: PTK2 protein binding on printed compound slides – biochemical, small-molecule microarray, 635/667 nm fluorescence, BSA, DTT, primary screen (AID 1130); details: 635 nm fluorescence, higher = more signal;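 further: composite of spot emission at 667 nm and signal to noise over triplicate slides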
# [4] = system: Fibrinogen (Alexa647-labelled); assay: Alexa647-fibrinogen binding to printed small molecules – biochemical, small-molecule microarray, 635/667 nm fluorescence, artefact control for SMM control-protein annotation, profiling panel (AID 1131); details: fibrinogen-A647 binding fluorescence, higher = more signal;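 further: z-score merges 667 nm fluorescence with per-spot signal-to-noise over triplicate slides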
# [5] = biological target: Follistatin (Homo sapiens) (UniProt P19883); assay: FST protein binding to printed compounds – biochemical, small-molecule microarray, 635/667 nm fluorescence, primary screen (AID 1132); details: 635 nm fluorescence, higher = more signal
# [6] = biological target: Fibroblast growth factor 2 (Homo sapiens) (UniProt P09038); assay: basic fibroblast growth factor binding to printed compounds – biochemical, small-molecule microarray, 635/667 nm fluorescence, primary screen (AID 1133); details: FGF2, fluorescence 635/667, higher = more signal
# [7] = JC-1 mitochondrial potential readout, lung cancer cells – cell-based, A549, JC-1 fluorescence, basal, 24 h, 100 nL, profiling panel (AID 1138); details: higher = more signal;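 further: A549 lung adenocarcinoma cells under basal conditions with no added stimulus; test concentration not given here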
# [8] = system: Lefty1; assay: Lefty1 protein binding to printed compounds – biochemical, small-molecule microarray, 635/667 nm fluorescence, primary screen (AID 1139); details: fluorescence 635/667, higher = more signal
# [9] = system: wheat germ agglutinin (Triticum aestivum), Alexa647-labelled; assay: Alexa647-WGA lectin binding to printed small molecules – biochemical, small-molecule microarray, 635/667 nm fluorescence, artefact control for SMM control-protein annotation, profiling panel (AID 1140); details: WGA-A647 binding, 635 nm fluorescence, higher = more signal;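 further: score merges 667 nm feature emission with signal to noise over triplicate slides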
# [10] = biological target: Luciferin 4-monooxygenase (Photinus pyralis) (UniProt P08659); assay: inhibition of purified Photinus pyralis luciferase – biochemical, luminescence, purified enzyme, 2006 set, primary screen (AID 1141); details: purified firefly luciferase, SteadyGlo luminescence, 30 min; higher = more signal, called active from +8 up or from −8 down;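 further: cell-free assay with purified firefly luciferase at 100 ng per well in PBS; test concentration not given here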
# [11] = system: Wnt5a (protein binding on small-molecule microarray); assay: small molecules binding Wnt5a protein – biophysical, small-molecule microarray, 635/667 nm fluorescence, primary screen (AID 1142); details: 635 nm fluorescence, higher = more signal;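 further: fluorescence read at 667 nm with signal to noise per printed feature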
# [12] = ATP-based viability of Huh7 replicon cells – cell-based, CellTiter-Glo luminescence, basal, 48 h, cytotoxicity control for HCV replication inhibitor project, primary screen (AID 1143); details: higher = more signal, called active from +8 up or from −8 down;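 further: Huh7 hepatoma cells carrying a hepatitis C replication reporter with no stimulus; test concentration not given here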
# [13] = Pseudomonas biofilm growth suppression – PAO1 strain, BacTiter-Glo luminescence, LB-PBS, primary screen (AID 1144); details: P. aeruginosa PAO1 biofilm, 12 h, higher = more signal
# [14] = basal CRE-LacZ reporter activity in PC12 – cell-based, unstimulated, primary screen (AID 1145); details: no forskolin, luminescence, 4.5 h, higher = more signal, called active from +8 up or from −8 down
# [15] = forskolin-driven CRE-LacZ activity in PC12 – cell-based, CRE-LacZ reporter, forskolin-stimulated, primary screen (AID 1146); details: luminescence, 4.5 h, higher = more signal, called active from +8 up or from −8 down;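 further: PC12 cells with 6xCRE LacZ reporter stimulated by forskolin 10 µM; beta-galactosidase reporter signal reflecting CREB driven transcription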
# [16] = biological target: Streptavidin (Streptomyces avidinii) (UniProt P22629); assay: compounds binding control protein streptavidin – biophysical, small-molecule microarray, 635/667 nm fluorescence, artefact control for SMM compound annotation, primary screen (AID 1147); details: higher = more signal;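 further: signal reflects streptavidin binding to arrayed compounds as a control protein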
# [17] = probe aInhba binding on compound microarray – biochemical, small-molecule microarray, 635/667 nm fluorescence, primary screen (AID 1148); details: higher = more signal;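 further: score merges 667nm spot fluorescence with signal-to-noise for antibody binding to printed compounds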
# [18] = biological target: Torsin-1A (Homo sapiens) (UniProt O14656); assay: TOR1A wild-type binding on microarray – cell lysate, small-molecule microarray, lysate, 635/667 nm, primary screen (AID 1149); details: COS7 hTOR1A-WT lysate, 635 nm fluorescence, higher = more signal
# [19] = biological target: Torsin-1A (Homo sapiens) (UniProt O14656); assay: torsin A mutant lysate binding on microarrays – cell lysate, small-molecule microarray, COS7 lysate, 635/667 nm fluorescence, primary screen (AID 1150); details: COS7 hTOR1A mutant lysate, 635 nm fluorescence, higher = more signal;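 further: score pools 667 nm emission and signal to noise measuring lysate protein binding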
# [20] = system: Sonic hedgehog protein (Shh); assay: Sonic hedgehog microarray binding compounds – biochemical, small-molecule microarray, 635/667 nm fluorescence, primary screen (AID 1151); details: 635 nm fluorescence, higher = more signal;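 further: Shh protein binding to compounds spotted on small-molecule microarray slides; score combines spot fluorescence intensity with signal-to-noise across triplicate slides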
# Sequence of Torsin-1A (Homo sapiens) (O14656 whole entry, looked up): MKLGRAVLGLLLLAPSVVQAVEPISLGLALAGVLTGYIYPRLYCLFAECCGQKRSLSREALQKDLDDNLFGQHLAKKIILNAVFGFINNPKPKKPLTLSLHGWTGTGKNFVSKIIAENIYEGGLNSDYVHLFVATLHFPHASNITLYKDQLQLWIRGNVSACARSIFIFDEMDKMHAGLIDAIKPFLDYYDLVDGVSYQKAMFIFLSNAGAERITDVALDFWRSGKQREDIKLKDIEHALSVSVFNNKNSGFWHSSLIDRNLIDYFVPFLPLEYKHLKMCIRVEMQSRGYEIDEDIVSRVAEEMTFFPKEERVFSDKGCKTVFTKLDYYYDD
# Sequence of Streptavidin (Streptomyces avidinii) (P22629 whole entry, looked up): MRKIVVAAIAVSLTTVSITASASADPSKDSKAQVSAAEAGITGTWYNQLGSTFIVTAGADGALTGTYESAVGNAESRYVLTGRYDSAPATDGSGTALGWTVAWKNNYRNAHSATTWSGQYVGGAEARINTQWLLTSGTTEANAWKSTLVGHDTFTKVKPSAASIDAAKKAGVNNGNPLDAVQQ
# Sequence of Fibroblast growth factor 2 (Homo sapiens) (P09038 whole entry, looked up): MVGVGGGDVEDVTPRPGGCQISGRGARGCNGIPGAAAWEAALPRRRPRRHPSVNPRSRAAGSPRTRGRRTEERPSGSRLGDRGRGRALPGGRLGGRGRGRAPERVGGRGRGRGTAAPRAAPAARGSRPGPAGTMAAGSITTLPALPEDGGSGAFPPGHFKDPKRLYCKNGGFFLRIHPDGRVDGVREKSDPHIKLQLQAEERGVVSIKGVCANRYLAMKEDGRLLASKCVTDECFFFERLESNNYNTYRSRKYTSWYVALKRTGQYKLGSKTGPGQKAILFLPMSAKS
# Sequence of Follistatin (Homo sapiens) (P19883 whole entry, looked up): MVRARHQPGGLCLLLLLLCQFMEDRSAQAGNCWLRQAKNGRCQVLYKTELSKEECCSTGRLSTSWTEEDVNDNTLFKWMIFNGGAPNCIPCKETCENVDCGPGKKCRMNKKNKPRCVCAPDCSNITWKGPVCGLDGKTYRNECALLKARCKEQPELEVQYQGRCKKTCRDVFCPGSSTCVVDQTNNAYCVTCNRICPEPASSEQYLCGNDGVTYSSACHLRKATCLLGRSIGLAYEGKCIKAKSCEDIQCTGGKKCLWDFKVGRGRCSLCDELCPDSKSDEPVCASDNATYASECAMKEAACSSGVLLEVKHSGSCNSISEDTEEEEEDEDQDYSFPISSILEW
# Sequence of Focal adhesion kinase 1 (Homo sapiens) (Q05397 whole entry, looked up): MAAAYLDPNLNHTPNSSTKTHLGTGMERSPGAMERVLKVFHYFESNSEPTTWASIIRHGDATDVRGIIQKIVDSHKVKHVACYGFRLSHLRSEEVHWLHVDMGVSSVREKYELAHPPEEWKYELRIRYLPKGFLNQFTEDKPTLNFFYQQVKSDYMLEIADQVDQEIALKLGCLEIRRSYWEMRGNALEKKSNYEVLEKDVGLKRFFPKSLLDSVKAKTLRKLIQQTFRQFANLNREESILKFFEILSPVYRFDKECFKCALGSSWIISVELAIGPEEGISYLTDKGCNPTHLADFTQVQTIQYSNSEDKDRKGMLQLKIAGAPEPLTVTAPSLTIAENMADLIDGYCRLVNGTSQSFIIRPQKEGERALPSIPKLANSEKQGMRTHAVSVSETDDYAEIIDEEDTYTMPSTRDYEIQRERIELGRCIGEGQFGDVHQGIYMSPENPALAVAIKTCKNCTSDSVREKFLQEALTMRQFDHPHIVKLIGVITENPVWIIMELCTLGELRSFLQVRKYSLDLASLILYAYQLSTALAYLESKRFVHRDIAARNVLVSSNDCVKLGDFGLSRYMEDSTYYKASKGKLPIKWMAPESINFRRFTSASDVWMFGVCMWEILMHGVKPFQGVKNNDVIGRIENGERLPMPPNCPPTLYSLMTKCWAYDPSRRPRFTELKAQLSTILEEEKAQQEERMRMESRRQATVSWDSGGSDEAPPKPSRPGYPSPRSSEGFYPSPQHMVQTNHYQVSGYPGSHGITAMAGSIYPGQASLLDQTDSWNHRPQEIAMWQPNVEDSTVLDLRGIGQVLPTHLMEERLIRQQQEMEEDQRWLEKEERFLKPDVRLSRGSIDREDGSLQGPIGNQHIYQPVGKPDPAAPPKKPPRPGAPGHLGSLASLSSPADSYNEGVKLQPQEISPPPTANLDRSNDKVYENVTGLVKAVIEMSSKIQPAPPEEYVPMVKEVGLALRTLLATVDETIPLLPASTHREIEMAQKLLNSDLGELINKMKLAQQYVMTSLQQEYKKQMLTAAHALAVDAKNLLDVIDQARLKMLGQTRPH
# Sequence of Luciferin 4-monooxygenase (Photinus pyralis) (P08659 whole entry, looked up): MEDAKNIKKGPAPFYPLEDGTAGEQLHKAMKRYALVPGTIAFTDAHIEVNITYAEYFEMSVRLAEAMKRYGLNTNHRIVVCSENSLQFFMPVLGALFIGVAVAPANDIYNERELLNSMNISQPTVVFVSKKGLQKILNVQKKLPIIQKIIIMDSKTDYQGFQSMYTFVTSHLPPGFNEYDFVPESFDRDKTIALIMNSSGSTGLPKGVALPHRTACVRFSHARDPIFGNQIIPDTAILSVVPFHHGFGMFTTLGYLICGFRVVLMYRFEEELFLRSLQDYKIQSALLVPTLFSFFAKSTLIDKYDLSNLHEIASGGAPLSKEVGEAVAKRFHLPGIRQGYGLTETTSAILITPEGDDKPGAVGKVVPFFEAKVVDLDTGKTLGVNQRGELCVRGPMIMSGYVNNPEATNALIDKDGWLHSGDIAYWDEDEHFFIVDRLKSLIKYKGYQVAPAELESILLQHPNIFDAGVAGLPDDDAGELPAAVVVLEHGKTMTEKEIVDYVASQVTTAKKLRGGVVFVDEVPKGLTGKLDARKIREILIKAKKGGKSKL
compound,measurement,setting,value
C[C@@H](c1ccccc1)N1C(=O)[C@H]2[C@H]3[C@H](O)C=CC(=O)[C@@H]3CC[C@H]2C1=O,composite z-score,[1],0.299
same,composite z-score,[2],0.492
same,composite z-score,[3],-0.0464
same,composite z-score,[4],0.392
same,composite z-score,[5],0.503
same,composite z-score,[6],0.104
same,z-score,[7],0.107
same,composite z-score,[8],0.752
same,composite z-score,[9],0.204
same,z-score,[10],-0.62 (inactive)
same,composite z-score,[11],-0.143
same,z-score,[12],-1.8 (inactive)
same,z-score,[13],0.715 (inactive)
same,z-score,[14],0.247 (inactive)
same,z-score,[15],-0.323 (inactive)
same,composite z-score,[16],0.831
same,composite z-score,[17],0.0422
same,composite z-score,[18],0.445
same,composite z-score,[19],0.0746
same,composite z-score,[20],0.593
C[C@H](c1ccccc1)N1C(=O)[C@H]2[C@H]3[C@H](O)[C@H](O)CC(=O)[C@@H]3CC[C@H]2C1=O,composite z-score,[1],0.62
same,composite z-score,[2],-0.0909
same,composite z-score,[3],0.0546
same,composite z-score,[4],0.436
same,composite z-score,[5],0.469
same,composite z-score,[6],0.51
same,z-score,[7],0.47
same,composite z-score,[8],0.515
same,composite z-score,[9],0.286
same,z-score,[10],0.569 (inactive)
same,composite z-score,[11],0.507
same,z-score,[12],-1.37 (inactive)
same,z-score,[13],0.00143 (inactive)
same,z-score,[14],-0.885 (inactive)
same,z-score,[15],-0.997 (inactive)
same,composite z-score,[16],0.239
same,composite z-score,[17],-0.0059
same,composite z-score,[18],0.458
same,composite z-score,[19],0.208
same,composite z-score,[20],0.694
O=C1[C@H]2[C@H]3[C@H](O)[C@H](O)CC(=NO[C@@H]4O[C@H](CO)[C@@H](O)[C@H](O)[C@H]4O)[C@@H]3CC[C@H]2C(=O)N1Cc1ccccc1,composite z-score,[1],-0.58
same,composite z-score,[2],-0.623
same,composite z-score,[3],0.593
same,composite z-score,[4],-0.247
same,composite z-score,[5],-0.303
same,composite z-score,[6],0.16
same,z-score,[7],0.129
same,composite z-score,[8],0.289
same,composite z-score,[9],-0.0706
same,z-score,[10],0.4 (inactive)
same,composite z-score,[11],-0.0389
same,z-score,[12],-0.435 (inactive)
same,z-score,[13],0.0971 (inactive)
same,z-score,[14],-0.929 (inactive)
same,z-score,[15],0.488 (inactive)
same,composite z-score,[16],-0.561
same,composite z-score,[17],0.0925
same,composite z-score,[18],-0.333
same,composite z-score,[19],0.409
same,composite z-score,[20],-0.37
CCOC(=O)C1=CC[C@H]2C(=O)N(CC)C(=O)[C@@H]12,composite z-score,[1],0.299
same,composite z-score,[2],0.775
same,composite z-score,[3],-0.0436
same,composite z-score,[4],0.775
same,composite z-score,[5],0.269
same,composite z-score,[6],0.218
same,z-score,[7],-1.1
same,composite z-score,[8],0.443
same,composite z-score,[9],0.433
same,z-score,[10],1.69 (inactive)
same,composite z-score,[11],0.281
same,z-score,[12],-0.0046 (inactive)
same,z-score,[13],-0.929 (inactive)
same,z-score,[14],-0.228 (inactive)
same,z-score,[15],0.687 (inactive)
same,composite z-score,[16],0.0789
same,composite z-score,[17],-0.0719
same,composite z-score,[18],0.483
same,composite z-score,[19],-0.552
same,composite z-score,[20],0.13
C=C(/C(=C/C[C@@H](OC(=O)c1ccncc1)c1ccc(OCCO)cc1)c1cnc2ccccc2c1)C(C)C,composite z-score,[1],1.03
same,composite z-score,[2],1.13
same,composite z-score,[3],-0.616
same,composite z-score,[4],0.806
same,composite z-score,[5],1.43
same,composite z-score,[6],1.17
same,z-score,[7],0.809
same,composite z-score,[8],1.5
same,composite z-score,[9],0.976
same,z-score,[10],-2.06 (inactive)
same,composite z-score,[11],0.73
same,z-score,[12],-8.41 (active)
same,z-score,[13],-0.56 (inactive)
same,z-score,[14],6.47 (inactive)
same,z-score,[15],-0.209 (inactive)
same,composite z-score,[16],0.283
same,composite z-score,[17],0.0108
same,composite z-score,[18],1.55
same,composite z-score,[19],0.815
same,composite z-score,[20],2.11
CCOC(=O)C[C@H]1[C@H](OC(=O)c2cc3ccccc3oc2=O)[C@@H](NC(=O)c2ccc3ccccc3n2)c2cc(OCCCO)ccc2N1C(=O)c1ccccc1,composite z-score,[1],1.06
same,composite z-score,[2],0.803
same,composite z-score,[3],0.513
same,composite z-score,[4],0.584
same,composite z-score,[5],1.14
same,composite z-score,[6],1.23
same,z-score,[7],-0.837
same,composite z-score,[8],0.606
same,composite z-score,[9],0.354
same,z-score,[10],0.497 (inactive)
same,composite z-score,[11],0.537
same,z-score,[12],-2.98 (inactive)
same,z-score,[13],0.287 (inactive)
same,z-score,[14],11.9 (active)
same,z-score,[15],0.576 (inactive)
same,composite z-score,[16],0.28
same,composite z-score,[17],0.0345
same,composite z-score,[18],0.354
same,composite z-score,[19],1.37
same,composite z-score,[20],0.574
CC1CC/C=C\[C@H]2OC34C=CCN(C(C)C)C(=O)[C@H]3N(CCCO)C(=O)[C@@H]4C2C(=O)O1 (stereo not given in full),composite z-score,[1],1.41
same,composite z-score,[2],-0.883
same,composite z-score,[3],-0.716
same,composite z-score,[4],-1.5
same,composite z-score,[5],-1.07
same,composite z-score,[6],-1.24
same,z-score,[7],0.439
same,composite z-score,[8],-0.837
same,composite z-score,[9],-1.09
same,z-score,[10],-0.623 (inactive)
same,composite z-score,[11],-0.439
same,z-score,[12],-1.03 (inactive)
same,z-score,[13],1.15 (inactive)
same,z-score,[14],0.601 (inactive)
same,z-score,[15],0.371 (inactive)
same,composite z-score,[16],-1.47
same,composite z-score,[17],0.095
same,composite z-score,[18],1.72
same,composite z-score,[19],-1.29
same,composite z-score,[20],0.533
C=C(CCCC)C(=O)CC[C@@H](OC(C)=O)c1cccc(OCCO)c1,composite z-score,[1],0.936
same,composite z-score,[2],-0.864
same,composite z-score,[3],-0.0296
same,composite z-score,[4],-0.75
same,composite z-score,[5],1.3
same,composite z-score,[6],0.829
same,z-score,[7],-0.497
same,composite z-score,[8],0.932
same,composite z-score,[9],-1.1
same,z-score,[10],-0.879 (inactive)
same,composite z-score,[11],0.0837
same,z-score,[12],-7.53 (inactive)
same,z-score,[13],-0.0381 (inactive)
same,z-score,[14],9.03 (active)
same,z-score,[15],2.58 (inactive)
same,composite z-score,[16],-0.543
same,composite z-score,[17],-0.21
same,composite z-score,[18],1.29
same,composite z-score,[19],0.594
same,composite z-score,[20],1.56
CN(C)C(=O)[C@@]1(Cc2ccccc2)N=C(c2ccc(OCCCO)cc2)O[C@H]1c1ccccc1CN=[N+]=[N-],composite z-score,[1],3.27
same,composite z-score,[2],1.25
same,composite z-score,[3],0.254
same,composite z-score,[4],1.02
same,composite z-score,[5],1.37
same,composite z-score,[6],1.18
same,z-score,[7],1.97
same,composite z-score,[8],0.485
same,composite z-score,[9],1.25
same,z-score,[10],-0.088 (inactive)
same,composite z-score,[11],1.45
same,z-score,[12],-2.26 (inactive)
same,z-score,[13],0.456 (inactive)
same,z-score,[14],0.974 (inactive)
same,z-score,[15],-0.55 (inactive)
same,composite z-score,[16],1.5
same,composite z-score,[17],0.696
same,composite z-score,[18],0.526
same,composite z-score,[19],1.79
same,composite z-score,[20],-0.122
CO[C@H]1COC(=O)CC=C[C@H](C)[C@@H](NS(=O)(=O)c2ccc(C)cc2)COC(=O)CC=C[C@@H]1C,composite z-score,[1],2.79
same,composite z-score,[2],0.0835
same,composite z-score,[3],0.0018
same,composite z-score,[4],0.0607
same,composite z-score,[5],0.932
same,composite z-score,[6],0.585
same,z-score,[7],-0.662
same,composite z-score,[8],0.819
same,composite z-score,[9],-0.0118
same,z-score,[10],-0.277 (inactive)
same,composite z-score,[11],0.0341
same,z-score,[12],-1.82 (inactive)
same,z-score,[13],-0.63 (inactive)
same,z-score,[14],-0.971 (inactive)
same,z-score,[15],-0.562 (inactive)
same,composite z-score,[16],-0.0767
same,composite z-score,[17],-0.127
same,composite z-score,[18],0.693
same,composite z-score,[19],0.722
same,composite z-score,[20],0.936
